# Laboratory results reported in PubChem BioAssay (NCATS).
# Inconclusive results are not listed. Entries that show only a call come without a potency. Calls of active or inactive are those of the source. Calls follow the shape of the dose curve; as a rule, active = well fitted inhibition curve with a large enough effect; inconclusive = small, poorly fitted or top-dose-only effect; inactive = no such curve, though single readings can be large or run the other way.
# Assay: P-glycoprotein substrates identified in KB-3-1 adenocarcinoma cell line, qHTS therapeutic library screen (AID 1346986); also: nearly all actives have a fitted effect of over 60% in size;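 also: potency is for cytotoxicity meaning loss of cell viability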
# Settings: KB-3-1 parental cells viability, CellTiter-Glo, 72 h; series mostly up to 44.5 µM
# Summary of the method: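 In 1536-well format, 500 cells/well received pinned compound titrations and were incubated 72 h, 5% CO2. Viability was read by CellTiter-Glo; cytotoxic if AC50 < 10 uM and efficacy >50%.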
# Potency is read from the fitted curve at half-maximal effect.
Structure (SMILES),Potency,outcome
C=C1C[C@]23C[C@H]1CC[C@H]2C1=C[C@H]2OC(=O)[C@@](C)([C@H]1[C@@H]3C(=O)O)[C@H]2O,inactive,
CCS(=O)(=O)N1CCN(c2ccc(Nc3ncc(C(N)=O)c(NC4CC4)n3)cc2)CC1,4610 nM (active),
COC(C(=O)N1Cc2[nH]nc(NC(=O)c3ccc(N4CCN(C)CC4)cc3)c2C1)c1ccccc1 (stereo not drawn),517 nM (active),
CCCCNc1ncc2c(-c3ccc(CN4CCN(C)CC4)cc3)cn(C3CCC(O)CC3)c2n1 (stereo not drawn),517 nM (active),
CC1=CC2C(CC1OC1OC(CO)C(O)C(O)C1O)C(C)CC(=O)C2C(C)C (stereo not drawn),inactive,
[N-]=[N+]=N[C@]1(CO)O[C@@H](n2ccc(=O)[nH]c2=O)[C@@H](O)[C@@H]1O,inactive,
C=CC1C(OC2OC(CO)C(O)C(O)C2O)OC=C(C(=O)OC)C1CC(=O)OCC1C(C)C(O)CC1C(CO)COC(=O)CC1C(C(=O)O)=COC(OC2OC(CO)C(O)C(O)C2O)/C1=C\C (stereo not drawn),,inactive [at 9.29 µM]
CC(=O)C1=CCC2C3CCC4CC(O[C@@H]5O[C@H](CO)[C@@H](O[C@@H]6O[C@@H](C)[C@H](O)[C@@H](O)[C@H]6O)[C@H](O)[C@H]5O[C@@H]5O[C@H](CO)[C@@H](O)[C@H](O)[C@H]5O)CCC4(C)C3CCC12C (stereo partly drawn),inactive,
CC(=O)OC/C=C(\C)C(CC1C(C)=C(OC(C)=O)C(=O)C2C(C)(C)C(O)CCC12C)OC(C)=O (stereo not drawn),inactive,
COC(=O)c1cc(OC)cc(OC)c1C(=O)c1c(OC)cc2c(c1O)C1CCCC(C)(O2)O1 (stereo not drawn),inactive,
CCC[C@@H]1O[C@@H]2C[C@H]3[C@@H]4CCC5=CC(=O)C=C[C@]5(C)[C@H]4[C@@H](O)C[C@]3(C)[C@]2(C(=O)CO)O1,inactive,
C[C@H](N)C(=O)N[C@@H](Cc1ccc(O)cc1)C(=O)N1CCC[C@H]1C(=O)NCC(=O)N[C@@H](CCCCN)C(=O)N[C@@H](Cc1ccccc1)C(N)=O,,inactive [at 9.29 µM]
COC(=O)[C@H](O)[C@H]1C(C)(C)[C@H](OC(=O)C(C)C)[C@@]2(O)C(=O)[C@]1(C)C1CC[C@]3(C)C(CC(=O)O[C@H]3c3ccoc3)[C@]13O[C@@H]32 (stereo partly drawn),inactive,
CC(NC(=O)C(O)C(C)C)C(=O)NC1C(=O)N(C)CCc2ccccc21 (stereo not drawn),inactive,
C=C1CC[C@@H]2[C@](C)(CO[C@@H]3O[C@H](CO)[C@@H](O)[C@H](O)[C@H]3O)[C@H](O)CC[C@@]2(C)[C@@H]1C/C=C1/C(=O)OC[C@H]1O,inactive,
COC(=O)C1=CO[C@@H](O[C@@H]2O[C@H](CO)[C@@H](O)[C@H](O)[C@H]2O)[C@H]2[C@@H]1C=C[C@@]21C=C([C@H](C)O)C(=O)O1,inactive,
O=C(Nc1ccc(-c2ccncc2)cc1)N[C@H](CO)c1ccccc1,inactive,
CC(=O)O[C@@H]1c2c3c(cc(O)c2C(=O)O[C@@H]1C)O[C@@]1(C)[C@@H](O)C[C@H]2C(C)(C)C(=O)C=C[C@]2(C)[C@@H]1C3,inactive,
CC1OC(O[C@H]2CC[C@@]3(C)C(CC[C@]4(C)C3CC=C3C5CC(C)(C)CC[C@]5(C(=O)OC5OC(CO)C(OC6OC(COC7OCC(O)C(O)C7O)C(O)C(O)C6O)C(O)C5O)CC[C@]34C)C2(C)C)C(O)C(O)C1OC1OCC(OC2OCC(O)C(O)C2O)C(O)C1O (stereo partly drawn),,inactive [at 9.29 µM]

Structure (SMILES),Potency,outcome
Cc1cc(Nc2nc(NC(C)c3ncc(F)cn3)ncc2Cl)n[nH]1 (stereo not drawn),inactive,
CC(=O)OC1C(O)C2C(C)C3=CC(=O)OC3(O)CC2C2(C)CCCC(C)(CO)C12 (stereo not drawn),inactive,
CC(C)(F)C[C@@H](N[C@@H](c1ccc(-c2ccc(S(C)(=O)=O)cc2)cc1)C(F)(F)F)C(=O)NC1(C#N)CC1,inactive,
Cc1c(CN2CCN(C(=O)C(C)O)CC2)sc2c(N3CCOCC3)nc(-c3cnc(N)nc3)nc12 (stereo not drawn),259 nM (active),
Nc1nc2c(ncn2[C@@H]2O[C@@H]3COP(=O)(O)O[C@H]3[C@H]2O)c(=O)[nH]1,inactive,
CS(=O)(=O)c1ccc([C@H](CC2CCCC2)C(=O)Nc2nccs2)cc1,inactive,
CC(C)(C)NS(=O)(=O)c1cncc(-c2cc(F)c3nc(N)nn3c2)c1,inactive,
OC[C@H]1O[C@@H](Oc2cc(O)c3c(c2)O[C@@H](c2ccc(O)cc2)[C@H](O)C3)[C@H](O)[C@@H](O)[C@@H]1O,inactive,
CC(C)CC1NC(=O)C(C)NC(=O)C(CC(C)C)OC(=O)CCCNC1=O (stereo not drawn),inactive,
CC(C)=C/C=C\[C@H](C)[C@H]1CC[C@]2(C)C[C@@H]3C(C)=CC(=O)C3/C(CO)=C\C[C@@H]12 (stereo partly drawn),inactive,
CC(=O)O[C@H]1[C@H](O[C@H]2[C@@H]3C=CO[C@@H](O[C@@H]4O[C@H](CO)[C@@H](O)[C@H](O)[C@H]4O)[C@@H]3[C@@]3(CO)O[C@@H]23)O[C@@H](C)[C@H](OC(=O)/C=C/c2ccccc2)[C@H]1OC(=O)/C=C/c1ccccc1,,inactive [at 9.29 µM]
CCOc1cc(C)c(Cl)cc1S(=O)(=O)n1cnc2ccccc21,inactive,
O=C(O)c1cn(C2CC2)c2cc(N3C[C@@H]4C[C@H]3CN4)c(F)cc2c1=O,inactive,
C=C1C(=O)OC2CC3(C)C(CC12)C(C)=CC(O)C3OC(C)=O (stereo not drawn),inactive,
O=C(c1ccc2nccnc2c1)N1CCCCC1,inactive,
CC(C)(C)c1ccc(S(=O)(=O)Nc2ccc(Cl)cc2C(=O)c2cc[n+]([O-])cc2)cc1,inactive,
CCCOc1ccc(-c2nc(OC)c3ccccc3n2)cc1,inactive,
C=C1C(=O)O[C@@H]2C[C@H](C)[C@@]3(O)C=C(C(C)=O)[C@]4(CC3C[C@H]12)C(=O)O[C@H]1C[C@@H](C)C(CCC(C)=O)=CC[C@H]14 (stereo partly drawn),inactive,
Cc1nc(NC(=O)N2CCCC2C(N)=O)sc1-c1csc(C(C)(C)C)n1 (stereo not drawn),inactive,
